Screening results deposited in PubChem by National Center for Advancing Translational Sciences (NCATS).
FLuc inh – blocks purified firefly luciferase enzyme activity; P08659; purified P. pyralis luciferase, luminescence, biochemical; Potency, µM (doses to about 115 µM), hits mostly inhibitors; hit rate 2.5% among 76,000; also: nearly all actives have a fitted effect of over 65% in size
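Cell-free enzyme assay, 10nM P. pyralis luciferase, luciferin and ATP each at 10uM. Inhibition profiled over a 6-point titration, read as luminescence.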
NIH3T3 tox – cytotoxic compounds in NIH 3T3 cells; NIH 3T3 viability, CellTiter-Glo ATP luminescence, 48-72 h; Potency, µM (titrated, usually from 96.7 µM), inactives show at the highest dose activity change, negative = cytotoxicity, usual class: inhibitors; hit rate 4.3% among 94,000; AID 1345082; also: nearly all actives have a fitted effect of over 55% in size
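First NIH 3T3 cells are plated at 400 cells/well; next compound is pinned in; then plates incubate 48 or 72 hr at 37 °C; finally CellTiter-Glo is added and luminescence read after 10 min.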
HEK293 tox – cytotoxic compounds in HEK 293 cells | HEK 293 viability, ATP luminescence (CellTiter-Glo), 48-72 h | Potency, µM (doses to about 115 µM), for inactives: at the highest dose activity change, negative = cytotoxicity, hits mostly inhibitors | hit rate 6.6% among 94,000 | AID 1345083; also: nearly all actives have a fitted effect of over 60% in size
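qHTS cytotoxicity; HEK 293, 250 cells/well; compound pinned; 48 or 72 hr, 37 degree Celsius, 5% CO2, 95% humidity; CellTiter-Glo, 10 min RT; luminescence (ATP).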
NPR1 antag – blocks ANP-stimulated signaling of human Npr1 receptor | HEK293 hNpr1 GloSensor cGMP, ANP-stimulated luminescence | Potency, µM (doses to about 46.3 µM), inactives show at the top dose activity change, negative = inhibition, hits mostly inhibitors | hit rate 1.6% among 76,000; calls by dose curve; also: nearly all actives have a fitted effect of over 60% in size
Target sequence (P16066 whole entry, looked up): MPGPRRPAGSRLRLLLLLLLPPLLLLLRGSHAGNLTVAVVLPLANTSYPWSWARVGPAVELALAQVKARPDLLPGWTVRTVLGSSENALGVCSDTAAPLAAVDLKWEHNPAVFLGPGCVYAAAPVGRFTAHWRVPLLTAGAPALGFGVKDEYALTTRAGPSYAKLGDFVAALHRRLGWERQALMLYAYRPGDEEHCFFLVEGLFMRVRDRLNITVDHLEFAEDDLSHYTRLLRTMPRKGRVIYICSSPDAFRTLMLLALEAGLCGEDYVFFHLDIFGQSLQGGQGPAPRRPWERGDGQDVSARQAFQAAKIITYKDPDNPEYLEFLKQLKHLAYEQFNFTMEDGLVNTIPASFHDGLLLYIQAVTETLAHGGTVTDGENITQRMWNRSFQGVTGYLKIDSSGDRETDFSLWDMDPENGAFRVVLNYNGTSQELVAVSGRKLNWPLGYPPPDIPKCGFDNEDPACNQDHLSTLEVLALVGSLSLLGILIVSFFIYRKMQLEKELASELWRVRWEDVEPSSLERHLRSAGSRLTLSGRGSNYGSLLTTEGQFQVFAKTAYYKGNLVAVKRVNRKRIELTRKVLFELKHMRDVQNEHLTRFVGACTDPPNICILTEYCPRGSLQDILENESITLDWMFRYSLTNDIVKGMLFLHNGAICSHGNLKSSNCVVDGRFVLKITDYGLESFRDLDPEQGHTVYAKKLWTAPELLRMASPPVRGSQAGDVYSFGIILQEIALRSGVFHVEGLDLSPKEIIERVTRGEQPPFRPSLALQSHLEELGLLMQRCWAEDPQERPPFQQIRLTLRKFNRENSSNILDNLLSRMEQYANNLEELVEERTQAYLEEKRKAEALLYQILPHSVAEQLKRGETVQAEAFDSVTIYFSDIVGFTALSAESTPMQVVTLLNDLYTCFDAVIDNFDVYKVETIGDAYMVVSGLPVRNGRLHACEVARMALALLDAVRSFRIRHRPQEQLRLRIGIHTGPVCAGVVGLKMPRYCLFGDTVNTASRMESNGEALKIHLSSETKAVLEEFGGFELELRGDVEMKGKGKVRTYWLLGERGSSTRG
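HEK293 cells stably expressing human Npr1 and cGMP GloSensor pGS-40F, loaded 2 h with 2% GloSensor reagent, given compound 30 min at room temperature. Luminescence read before and 20 min after 0.1 nM hNppA.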
GPT2 inh – inhibitors of human GPT2 alanine aminotransferase. Recombinant GPT2, coupled pyruvate oxidase/HRP Amplex Red fluorescence. AID 1671188. Potency, µM (titrated, usually from 57.7 µM), inactives show at the highest dose activity change, negative = inhibition, actives largely listed as inhibitors. Q8TD30. hit rate 0.25% among 100,000; also: nearly all actives have a fitted effect of over 60% in size
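Inhibition is scored from Amplex Red fluorescence generated when pyruvate oxidase and HRP act on pyruvate released by GPT2. Reactions contain 10ng/uL enzyme, 250uM a-KG and 2mM L-alanine and run 30 min at room temperature.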
Active calls of the source: *; i = inactive; ? = inconclusive; . = no result given; ! = repeats disagree; [ ] = remark or other dose. Sampled rows, rich in hits. Any-hit rate of the full collection: about 10%. Unless noted, calls follow the shape of the dose curve; as a rule, active = well fitted curve in the direction sought with a large enough effect; inconclusive = small, poorly fitted or top-dose-only effect, or another doubt; inactive = no such curve, though single readings can be large; an effect the other way counts as inactive or inconclusive. % is scaled to controls: 0 for no effect and ±100 for the full control effect; potency is read from the fitted curve at half-maximal effect.

SMILES | FLuc inh | NIH3T3 tox | HEK293 tox | NPR1 antag | GPT2 inh
Cc1cnc(-c2ccccc2)n1CCC1CCN(C(=O)C2(c3ccccc3)CC2)CC1 | . | ? | 35µM* | . | 1%
Cn1ccc2cc(-c3ccc4ncn(Cc5ccccn5)c(=O)c4n3)ccc21 | 45µM* | 89µM* | -23%[172 µM] | -2%[70.6 µM] | 0%[88.5 µM]
CC(NC1CCN(c2ccc(NC(=O)C3CCCC3)cc2)CC1)c1cccs1 (configuration not stated) | i | -4% | 5% | -7% | i
Cc1ccc(C(=O)Nc2ccc3c(N4CCOCC4)ncnc3c2)cc1F | ? | 11µM* | ? | -11% | 1%
CN(C)C(=O)CCc1ccc(CC2CCN(C(=O)CCC3CCCC3)CC2)cc1 | . | ? | 25µM* | . | -4%
O=C(c1ccccc1F)N1CCC2(CC1)C(=O)NN=C2c1cccnc1 | i | -22% | -5% | 24% | 4%
O=C(Nc1cccc(C(F)(F)F)c1)O[C@@H]1CO[C@H]2[C@@H]1OC[C@@H]2n1nnnc1SC1CCCC1 | i | 40µM* | ? | ? | -5%
Cc1noc(C)c1-c1cc2c(cc(-c3ccccc3)n2C)c(Nc2ccncn2)n1 | i | ? | 32µM* | -17%[70.6 µM] | -9%[88.5 µM]
COc1ccc(C(=O)N2CCOCC3(CN(Cc4cccc(C#N)c4)C3)C2)cc1OC | i | 79µM* | ? | 7%[70.6 µM] | 0%[88.5 µM]
COc1cccc(-c2cn3cc(C(=O)NCc4ccccc4)nc3s2)c1 | . | ? | ? | . | i
Cc1noc(C)c1-c1cc2cc(C(C)C)oc2c(NC2CCN(C)CC2)n1 | i | ? | 32µM* | 5%[70.6 µM] | -8%[88.5 µM]
COc1ccc(Nc2ccnc(N3CCCC(C(=O)NCc4ccccc4)C3)n2)cc1 (configuration not stated) | . | 35µM* | 40µM* | . | i
O=C(c1ccccc1)N1CCCC(C(=O)N2CCC(c3ccccc3)CC2)C1 (configuration not stated) | . | -16% | ? | . | 2%
COc1ccc(CC2CCOC3(CCN(C(=O)c4cc5ccccc5[nH]4)CC3)C2)cc1 (configuration not stated) | i | ? | 32µM* | -13% | i
COc1cccc(Nc2ncc(-c3cccc(N(C)C)c3)c3c2OCC3)c1 | ? | ? | -66%[172 µM] | ? | 2%[88.5 µM]
O=C(NCc1cccc(Cl)c1)[C@@H]1CCCN1c1nccc(Nc2ccccc2Cl)n1 | . | ? | 35µM* | . | i
O=C(NC1CCN(c2cc(-c3cccs3)[nH]n2)C1)c1ccc(F)c(F)c1 (configuration not stated) | i | ? | ? | -5% | ?
COc1ccc(CC(=O)N2CCN(c3nccc(Nc4ccccc4F)n3)CC2)cc1 | . | ? | 45µM* | . | -1%
COc1cccc(CCC(=O)N2CCC(Cc3nc(C4CCOCC4)no3)CC2)c1 | i | -9% | -9% | -17% | i
COC1CCN(c2cc(-c3ccccc3)nc3c(C)noc23)CC1 | i | ? | ? | 2%[70.6 µM] | 2%[88.5 µM]
O=C1Nc2ccc(-c3ccc(Cl)cc3)cc2C(=O)N2CCN(C(=O)c3cccnc3)C[C@H]12 | i | ? | 45µM* | 2% | -6%
Cc1cc(F)ccc1OC1CN(C(=O)c2ccccc2)C1 | 18µM* | ? | ? | -13%[70.6 µM] | -2%[88.5 µM]
Nc1ncn([C@@H]2O[C@H](CO)[C@@H](O)[C@@H]2O)c(=O)n1 | . | . | . | . | -5%
Cc1nn2c(c1-c1ccccc1-c1ccccc1)N(Cc1ccc(OCC(=O)O)cc1)CCC2 | i | ? | ? | -25% | 0%
CN1CCOc2c(C(=O)NCCC(N)=O)cc(-c3ccccc3)cc21 | i | ? | 0%[172 µM] | 1%[70.6 µM] | i
SMILES | FLuc inh | NIH3T3 tox | HEK293 tox | NPR1 antag | GPT2 inh
CCc1cccc2c(C(CC(=O)N3CCCC3)c3cccc(Cl)c3)c[nH]c12 (configuration not stated) | i | -24% | ? | -2% | -3%
CC(C)c1ccc(CNC(=O)c2cc3n(n2)CC(c2ccc4c(c2)OCO4)OC3)cc1 (configuration not stated) | i | ? | 40µM* | -19% | -9%
COc1cccc(CN2Cc3nc(OCc4ccc(F)cc4)ccc3OCC2=O)c1 | i | ? | 100µM* | ? | i
COc1ccc(C(=O)N2[C@@H]3CC[C@H]2CC(NC(=O)c2ccncc2)C3)cn1 (some centres not stated) | i | i | -6% | -1% | 2%
CN(C)Cc1c(C(=O)NCCOc2ccc(C(=O)NO)cc2)oc2ccccc12 | . | . | . | . | 31µM*!
COc1ccccc1-c1cccc(CN2CCCC(C(=O)NCc3cccnc3)C2)c1 (configuration not stated) | . | 35µM* | ? | . | i
CCC(C)CNc1ncnc2c1CN(C1CCCNCC1)C(=O)CN2C (configuration not stated) | . | -6% | -7% | . | -18%
O=C(Nc1ccc(CN2CCOCC2)cc1)c1ccc(-c2cccc(Cl)c2)o1 | . | . | . | . | -5%
CNCCNC(=O)C1CCN(c2nc(-c3ccccc3)nc3c2CCC3)CC1 | i | ? | ? | 1% | -9%[11.5 µM]
CCc1ccc(CNC(=O)c2cc3n(n2)CC(c2ccc(Cl)cc2)OC3)cc1 (configuration not stated) | i | 40µM* | ? | ? | 0%
O=C(N1CCOCC1)N1CCC2(CC1)CC(c1cccc(C(F)(F)F)c1)=NO2 | . | -28% | ? | . | .
CC(C)Oc1ccc(CNC(=O)C(C)C2CCOCC2)cc1 (configuration not stated) | i | i | 3% | -1% | i
CN(C)CCOCC1(C)COc2ccc(C(=O)Nc3cccc(N(C)C)c3)cc2N1 (configuration not stated) | ? | ? | ? | 1%[70.6 µM] | 4%[88.5 µM]
O=S(=O)(c1ccccc1)N1CC(n2cnnc2C2CCCO2)C1 (configuration not stated) | . | -5% | i | . | i
CN(C)Cc1nnc(C2CCCN(C(=O)c3cccc(N(C)C)c3)C2)n1C (configuration not stated) | i | 2% | 4% | -2% | i
COc1cc(OC)cc(C(=O)NCCn2ccn3nc(-c4cccc(OC)c4)cc3c2=O)c1 | 18µM* | -24% | -24% | -16% | i
Cc1cc(C)cc(-c2ccc(CN3CCCC(NC(=O)c4ccccc4F)C3)cc2)c1 (configuration not stated) | . | ? | 79µM* | . | i
Cc1ccsc1C(=O)Nc1ccc2ncnc(N3CCCCC3)c2c1 | i | 35µM* | 32µM* | ? | -1%
CC(=O)c1ccc(N2CC[C@@H](NC(=O)c3cnccn3)[C@H](O)C2)nc1 | i | -6% | -25% | 3% | -3%
C[C@](Cc1ccc(O)c(O)c1)(NN)C(=O)O | . | . | . | . | 4%
